Source: PubChem
SUMO1-SIM PPI = SUMO1-SIM interaction modulation; P63165; 360,000 compounds, 0.33% hits; inhibition, % at 20 µM; SUMO1 binding to a labelled peptide, TR-FRET, 1 h; AID 602429; in the data active = inhibition above about 37%
Neddylation inh = cullin neddylation inhibition; P61081+Q13564; TR-FRET cullin neddylation, biochemical; inhibition, % at 25 µM; 360,000 compounds, 0.58% hits; AID 651699; in the data active = inhibition above about 36%
Rin1 Abl inh = inhibitors of human Rin1-Abl protein interaction; P00519+Q13671; TR-FRET Rin1/Abl binding, biochemical; inhibition, % at 7.35 µM; 360,000 compounds, 0.4% hits; AID 588664; in the data active = inhibition above about 5%, passing the limit was not always enough
ATG4B inh = blocks human ATG4B protease cleavage of LC3 substrate | ATG4B cleavage of LC3-PLA2, NBD-HPC fluorescence, 1 h | inhibition, % at 8.33 µM | 340,000 compounds, 0.51% hits | AID 504462
Neddyl conf = cullin neddylation inhibition, confirmation. shares compounds with Neddylation inh. TR-FRET cullin neddylation biochemical assay. calls only at 25 µM. 1,800 compounds, 13% hits;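 also: neddylation substrate is the cullin 1 ring ligase complex with SKP2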
* marks the source's active call; other numbers are inactive results; i = inactive; · = not tested or not shown; + = active, no number. Only some compounds are listed: those with a hit (about 1.7% of all), similar ones and a draw of the others. Rule as the data show it, unless noted: active = inhibition above about 40%; inactive = the rest.

SMILES	SUMO1-SIM PPI	Neddylation inh	Rin1 Abl inh	ATG4B inh	Neddyl conf
CCn1c(/C=C/c2c[nH]c3ccccc23)nc2ccccc2c1=O	2	36	0	23	·
COc1ccc(-c2ccc(C(=O)NCc3ccc(C(F)(F)F)cc3)c3occc23)c(C)c1	0	40*	-1	·	i
Cn1c(N/N=C/c2cccs2)cc(=O)n(C)c1=O	-10	11	2	-10	·
CCOC(=O)C1CCN(c2nc(C)cc(C)c2C#N)CC1	2	·	2	-3	·
COc1ccccc1-c1cc2nc(-c3ccccc3)cc(N3CCN(C(=O)c4ccco4)CC3)n2n1	-33	-117	-1	·	·
COc1ccc(NC(=O)c2oc3ccccc3c2NC(=O)c2ccc3c(c2)OCO3)cc1	-3	42*	0	6	i
Cc1ccc2cc3cc(C(=O)NCCC(C)C)oc3nc2c1	-1	-118	-1	4	·
Cc1nn(C)cc1C(C)NC(=O)c1cc(COc2cccc3cnccc23)on1 (centres undefined)	-19	41*	1	17	+
O=C(CNC(=O)c1ccco1)N/N=C/c1cc(Br)ccc1O	-2	42*	1	9	i
COCCNC(=O)C(c1ccc(C)o1)N(C(=O)c1snc(C(N)=O)c1N)c1cccc(C)c1 (centres undefined)	-21	45*	2	-9	i
CCOC(=O)c1oc2cc(O)cc(C)c2c1C	-14	41*	-2	-5	+
O=c1ccc(/C=C/c2ccccc2)nn1Cc1ccc(F)cc1	-11	45*	4	-6	i
O=c1[nH]c2cc3c(cc2cc1CN(Cc1cccnc1)C(=S)NCc1ccco1)OCO3	-3	14	3	-1	·
O=S1(=O)c2cccc3cccc(c23)N1CCBr	-10	42*	1	-5	i
CCc1nc2c(OCCC3CCCCC3)cccn2c1N(C)C(=O)c1ccccc1F	-1	3	2	·	·
Cc1ccc(Cn2nc(C)c(NC(=O)CCCn3nc(C)c([N+](=O)[O-])c3C)c2C)cc1	-2	1	-4	7	·
COCCNC(=O)C1(C)CCN(Cc2ccc(C(C)C)cc2)C1 (centres undefined)	-6	1	0	·	·
Cc1ccc(/C=C/c2ccc(=O)n(Cc3ccc(F)cc3)n2)cc1	22	·	1	-3	·
CN(C)Cc1csc(NC(=O)Nc2ccccc2Oc2ccccc2)n1	-3	-6	-3	·	·
Oc1ccc(C(=Nc2ccccc2)c2ccccc2)c(O)c1	-3	-4	3	4	·
Nc1ncnc2oc(-c3ccco3)c(-c3ccco3)c12	31	43*	1	-8	·
CCOc1ccc(-c2cc(C(=O)N/N=C(\C)c3cccnc3)c3ccccc3n2)c(OCC)c1	-1	52*	4	-5	i
COc1ccccc1/C=N/NC(=O)c1cc2c(ccc3ccccc32)o1	-9	60*	-2	1	i
O=C(N/N=C/c1c(O)n(-c2ccccc2Cl)c(=O)c2ccccc12)C1COc2ccccc2O1 (centres undefined)	-14	48*	-1	13	i
Cn1c(=O)c2cc(NC(=O)NCCc3cccs3)ccc2n1Cc1ccccc1	-2	·	-1	·	·
SMILES	SUMO1-SIM PPI	Neddylation inh	Rin1 Abl inh	ATG4B inh	Neddyl conf
N#C/C(=C\c1ccc(/C=C(/C#N)c2nn(CCO)c(N)c2C#N)cc1)c1nn(CCO)c(N)c1C#N	60*	4	-1	-1	·
CCn1c2ccccc2c2nc3cc(OC)c(OC)cc3nc21	-9	48*	0	-31	·
Cn1c(=O)c2cc(NC(=O)CCc3cccnc3)ccc2n1Cc1ccc(F)cc1	4	·	-1	·	·
Cc1nc2scc(C)n2c(=O)c1S(=O)(=O)NCC1CCN(Cc2ccc(Cl)cc2)CC1	-1	45*	0	2	i
O=C1CC(=O)N(Cc2ccco2)C(=S)N1	69*	11	4	46*	·
O=C(Nc1nnc([C@H]2C[C@H](O)[C@@H](CO)O2)s1)c1ccc(Oc2ccccc2)cc1	6	11	1	·	·
Cc1ccc(CSc2nnc(-c3cccc4ccccc34)o2)cc1	2	34*	1	-3	·
CC(C)S(=O)(=O)C1=NSC2=NC(=O)/C(=C\c3ccc(-c4cccc(C(=O)O)c4)o3)C(=N)N21	9	6	1	5	·
Cn1c(=O)c(-c2ccccc2)nc2ccccc21	-21	58*	-5	9	+
CCc1ccc2c(c1)NC(=O)C2(C)Cc1ccccc1C#N (centres undefined)	1	8	-2	·	·
CCOC(=O)C1CCN(c2nc(N)c3c(N)nc(SCC(=O)O)cc3c2C#N)CC1	60*	16	-1	-6	·
N#CCCCCN1c2cccc3cccc(c23)S1(=O)=O	-7	·	-2	-13	·
COc1ccc(-n2cc(CNCC3CCOCC3)c(-c3cccc(F)c3)n2)cc1	-2	·	3	2	·
CCc1cc2c(=O)c(-c3nc4ccccc4n3C)c(C)oc2cc1OC(C)=O	-2	41*	-3	6	i
C/C(C/C(C)=C1/SC(=S)NC1=O)=C1\SC(=S)NC1=O	38	-19	0	68*	·
CCOC(=O)Cn1nc(-c2ccccc2)c2cnc3ccc(C)cc3c21	1	42*	0	-6	i
COc1ccccc1Oc1ccc(S(=O)(=O)N2CCOCC2)cc1S(=O)(=O)N1CCOCC1	0	7	1	-6	·
COc1ccc(-c2cc(C(=O)NC3CCCC3)c3ccccc3n2)cc1OC	-4	40*	-4	3	i
CC1CCCCC1NC(=O)COC(=O)/C=C/c1ccc2c(c1)OCO2 (centres undefined)	-3	39*	1	0	i
COc1ccc(C(=O)Nc2ccc(NC(=O)c3ccccc3)cc2)cc1S(=O)(=O)N1CCOCC1	2	41*	0	6	i
CC(C)(C)NC(=O)C1(C)CCC(=O)N1C1CCN(Cc2ccccc2)CC1 (centres undefined)	10	-11	7	·	·
COc1ccc(OC)c(/C=N/NC(=O)c2ccc(N(C)S(=O)(=O)c3ccccc3)cc2)c1	-5	·	0	0	·
CCc1nnc(NC(=O)CSc2nnc(-c3ccccc3O)n2-c2ccc(C)cc2C)s1	1	41*	-2	10	i
O=C(Nc1cccnc1Cl)c1cc(-c2cccc(O)c2)on1	72*	70*	4	1	+
C=CCNC(=S)/N=c1/ccccn1CCC	-8	51*	1	-6	i
CC(C)Nc1ncnc2c1cnn2-c1ccccc1	8	10	0	-6	·
O=C(c1ccco1)N1CCN(C/C=C/c2ccccc2)CC1	2	-4	0	2	·
CCC(C)NC(=O)CN1c2cccc3cccc(c23)S1(=O)=O (centres undefined)	-10	42*	2	-5	i
